The nature of test [1]: E. coli DRC41 culture turbidity changes, primary screen, E. coli filamentation inducer project, strain DRC41, OD650, 48 h (AID 1152).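 Note: E. coli MC1000 strain DRC41 lacking acrAB efflux pump and sulA.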 The settings on record: E. coli DRC41 (acrAB sulA), higher = more signal, called active from +8 up or from −8 down.
The nature of test [2]: small-molecule binders of probe aLefty1, primary screen, biochemical, small-molecule microarray, 635/667 nm fluorescence (AID 1153).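 Note: score merges spot fluorescence with signal-to-noise ratio from the scanned slide images.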 The conditions noted are these: higher = more signal.
A short description of test [3]: PSAC antagonists in infected red cells, primary screen, cell-based, P. falciparum Indochina, OD700, 1 h (AID 1154). The settings on record: P. falciparum Indochina infected RBC osmotic lysis, higher = more signal, called active from +8 up or from −8 down.
Test [4] is described as follows: PSAC antagonists in infected red cells, primary screen, cell-based, P. falciparum Indochina, OD700, 2 h (AID 1155).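 Note: lysis reports solute entry through the parasite surface anion channel PSAC; channel blockers reduce lysis of infected cells.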 The conditions noted are these: P. falciparum Indochina infected erythrocytes, osmotic lysis OD700; higher = more signal, called active from +8 up or from −8 down.
Test [5] can be described thus: osmotic lysis modulators in infected erythrocytes, primary screen, PSAC antagonist project, cell-based, P. falciparum Indochina, OD700, 3 h (AID 1156). The conditions noted are these: higher = more signal, called active from +8 up or from −8 down.
Test [6] in a line: PSAC antagonists in infected red cells, primary screen, cell-based, P. falciparum Indochina, OD700, 18 h (AID 1157). The conditions noted are these: P. falciparum Indochina infected erythrocytes, osmotic lysis OD700, 18 h; higher = more signal, called active from +8 up or from −8 down.
A short description of test [7]: modulators of S6 phosphorylation in cells, primary screen, cell-based, A549, cytoblot, luminescence, serum-stimulated (AID 1158).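 Note: serum-stimulated A549 lung adenocarcinoma cells; signal is phosphorylated S6 detected by cytoblot immunostaining with HRP secondary.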 The settings on record: A549 phospho-S6 cytoblot, 5 h, higher = more signal.
Test [8] has as its target NADPH oxidase 2 (Homo sapiens) (UniProt P04839). Nature of the test: NOX2-dependent H2O2 signal modulators, primary screen, NOX inhibitor project, cell-based, HEK293-NOX2, PMA-stimulated, Amplex Red fluorescence (AID 1159). Note: test concentration not given here. The conditions noted are these: 45 min, higher = more signal, called active from +8 up or from −8 down.
The target of test [9] is NADPH oxidase 4 (Homo sapiens) (UniProt Q9NPH5). Nature of the test: NOX4-dependent H2O2 signal modulators, primary screen, NOX inhibitor project, cell-based, HEK293-NOX4, tetracycline-induced, Amplex Red fluorescence (AID 1160). The conditions noted are these: 45 min, higher = more signal, called active from +8 up or from −8 down.
Test [10] addresses NADPH oxidase 5 (Homo sapiens) (UniProt Q96PH1). Put plainly: NOX5-dependent H2O2 signal modulators, primary screen, NOX inhibitor project, cell-based, HEK293-NOX5, Amplex Red fluorescence (AID 1161). The settings on record: HEK293-NOX5, ionomycin, 45 min, higher = more signal.

Molecules are shown by their SMILES. The source made the active and inactive calls.

Sequence of NADPH oxidase 5 (Homo sapiens) (Q96PH1 whole entry, looked up): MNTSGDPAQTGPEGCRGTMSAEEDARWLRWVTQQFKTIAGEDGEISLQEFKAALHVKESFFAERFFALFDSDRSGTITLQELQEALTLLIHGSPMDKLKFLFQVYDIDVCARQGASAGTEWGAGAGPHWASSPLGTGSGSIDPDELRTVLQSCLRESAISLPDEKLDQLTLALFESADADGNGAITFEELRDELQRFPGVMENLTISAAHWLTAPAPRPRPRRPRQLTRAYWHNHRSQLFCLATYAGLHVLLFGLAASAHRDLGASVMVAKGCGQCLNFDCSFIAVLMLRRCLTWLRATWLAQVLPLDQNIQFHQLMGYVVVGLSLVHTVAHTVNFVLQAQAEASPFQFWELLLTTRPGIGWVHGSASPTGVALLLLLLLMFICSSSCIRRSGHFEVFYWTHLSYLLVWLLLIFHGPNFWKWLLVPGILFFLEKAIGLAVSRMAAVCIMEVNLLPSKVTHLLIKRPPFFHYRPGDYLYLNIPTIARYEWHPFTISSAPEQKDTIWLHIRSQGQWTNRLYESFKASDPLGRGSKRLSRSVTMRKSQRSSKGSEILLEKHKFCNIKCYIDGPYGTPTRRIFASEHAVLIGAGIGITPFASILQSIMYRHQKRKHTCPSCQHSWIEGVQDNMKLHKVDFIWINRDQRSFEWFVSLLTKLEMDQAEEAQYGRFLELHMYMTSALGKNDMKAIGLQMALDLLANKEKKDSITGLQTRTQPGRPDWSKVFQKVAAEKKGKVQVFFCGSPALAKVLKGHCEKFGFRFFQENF
Sequence of NADPH oxidase 4 (Homo sapiens) (Q9NPH5 whole entry, looked up): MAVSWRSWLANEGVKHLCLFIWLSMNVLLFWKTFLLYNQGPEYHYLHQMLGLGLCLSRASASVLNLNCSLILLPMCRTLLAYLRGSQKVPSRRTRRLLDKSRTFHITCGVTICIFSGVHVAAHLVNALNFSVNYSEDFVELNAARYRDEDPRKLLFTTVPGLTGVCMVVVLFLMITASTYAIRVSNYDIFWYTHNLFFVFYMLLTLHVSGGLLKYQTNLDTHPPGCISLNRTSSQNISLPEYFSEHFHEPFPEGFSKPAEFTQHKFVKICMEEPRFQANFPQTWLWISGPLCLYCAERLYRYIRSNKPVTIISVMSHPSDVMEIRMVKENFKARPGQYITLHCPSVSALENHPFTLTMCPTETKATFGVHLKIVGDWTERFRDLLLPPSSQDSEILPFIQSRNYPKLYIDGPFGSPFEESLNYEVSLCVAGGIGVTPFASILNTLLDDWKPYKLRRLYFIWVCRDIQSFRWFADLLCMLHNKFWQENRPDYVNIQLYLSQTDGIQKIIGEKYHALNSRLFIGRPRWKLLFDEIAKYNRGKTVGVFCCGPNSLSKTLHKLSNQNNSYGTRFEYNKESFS
Sequence of NADPH oxidase 2 (Homo sapiens) (P04839 whole entry, looked up): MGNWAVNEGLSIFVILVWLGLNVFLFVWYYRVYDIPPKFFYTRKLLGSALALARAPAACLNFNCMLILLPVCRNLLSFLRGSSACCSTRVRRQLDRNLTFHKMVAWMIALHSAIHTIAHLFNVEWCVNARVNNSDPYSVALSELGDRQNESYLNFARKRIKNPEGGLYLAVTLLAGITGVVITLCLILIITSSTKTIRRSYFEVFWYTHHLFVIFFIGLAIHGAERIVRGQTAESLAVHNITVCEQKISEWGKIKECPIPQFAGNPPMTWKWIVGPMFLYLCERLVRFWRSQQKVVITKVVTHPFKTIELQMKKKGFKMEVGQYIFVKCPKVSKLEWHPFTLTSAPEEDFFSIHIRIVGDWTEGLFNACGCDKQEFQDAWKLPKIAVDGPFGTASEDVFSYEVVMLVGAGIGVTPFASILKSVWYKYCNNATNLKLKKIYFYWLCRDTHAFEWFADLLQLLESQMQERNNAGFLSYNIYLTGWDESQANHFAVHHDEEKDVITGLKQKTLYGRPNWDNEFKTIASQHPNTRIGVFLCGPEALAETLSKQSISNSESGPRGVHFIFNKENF

For `COc1ccc([Si](C)(C)[C@H]2[C@H](CCn3cc([C@H](O)c4ccccc4)nn3)O[C@@]3(C(=O)N(Cc4cccc(N5C(=O)c6cccc7cccc5c67)c4)c4ccccc43)[C@@H]2C)cc1`, the z-score in [1] is -0.749 (inactive); in [3] it was 1.23 (inactive); in [4] it was -0.38 (inactive); in test [5], -0.58 (inactive); in test [6] it was 0.376 (inactive); in test [7], -0.0203. The figures for the z-score in [8], in test [9] and in test [10] were 0.918 (inactive), 1.57 (inactive) and 1.56, respectively. Besides, the composite z-score in test [2] is -0.0141.
Consider `C=C(/C(=C/C[C@@H](OC(=O)c1ccncc1)c1ccccc1OCCO)c1cc(C(=O)OC)ccc1OC)C(C)C`, for which the z-score is 0.548 (inactive) in [1]; 23.6 (active) in test [3]; 7.36 (inactive) in test [4]; 4.04 (inactive) in [5]; 1.44 (inactive) in [6]; 1.12 in test [7]. Besides, the z-score was -0.295 (inactive) in [8], -1.04 (inactive) in [9] and -1.63 in test [10]. This compound had a composite z-score in [2] of -0.204.
As for `COCCOC(=O)N1C(=O)[C@@]2(c3ccccc31)[C@H](c1ccc(OCCO)cc1)N1[C@H](c3ccccc3)[C@H](c3ccccc3)OC(=O)[C@H]1[C@@H]2C(=O)Nc1nc2ccccc2s1`, the z-score was 0.269 (inactive) in test [1]; 4.55 (inactive) in test [3]; 2.02 (inactive) in test [4]; -0.214 (inactive) in test [5]; 1.74 (inactive) in test [6]; -0.381 in test [7]. Moreover, the z-score in test [8] is 1.13 (inactive); in test [9], 1.17 (inactive); in test [10], 1.28. The compound further gave a composite z-score in test [2] of 0.071.
Regarding `[N-]=[N+]=NCc1ccccc1[C@H]1OC(c2ccc(OCCCO)cc2)=N[C@@]1(CCS(=O)(=O)c1ccccc1)C(N)=O`, the z-score is -0.56 (inactive) in [1]; 24.1 (active) in [3]; 6.95 (inactive) in test [4]; 1.56 (inactive) in test [5]; 0.764 (inactive) in test [6]; 0.273 in test [7]. In addition, the values for the z-score in test [8], in [9] and in [10] were 1.39 (inactive), 2.23 (inactive) and 1.78, respectively. This compound came in with a composite z-score in [2] of 0.345.
Take `C=C(C(=O)CC[C@H](OC(=O)c1cccnc1)c1ccc(CO)o1)C(C)C`: the z-score in test [1] is -0.92 (inactive); in test [3], 1.73 (inactive); in test [4], -0.115 (inactive); in [5] it was -0.158 (inactive); in [6], -0.0363 (inactive); in test [7] it was -0.143. Moreover, the z-score was 0.637 (inactive) in test [8], 0.123 (inactive) in test [9] and -0.0889 in test [10]. The composite z-score in [2] came to 0.333.
As to `O=C1NC(=O)C2C1C=CC(C(O)c1ccc(Br)cc1)N2Nc1ccccn1` (stereo not given), the z-score in test [1] was -0.325 (inactive); in test [3], -0.0691 (inactive); in test [4] it was -1.06 (inactive); in [5], 0.215 (inactive); in test [6], -1.94 (inactive); in test [7], 0.599. The z-score in test [8] is -1.54 (inactive); in test [9], -2.6 (inactive); in [10], -1.93. Besides, the composite z-score in test [2] was determined as 0.5.
Take `CCOC(=O)[C@H]1C/C=C/C[C@H](C(=O)OCC)C(=O)O[C@H]2[C@@H](OC)O[C@H](CO)[C@@H](OC(=O)Nc3ccc(OC)cc3)[C@@H]2OC1=O`: the z-score is 1.04 (inactive) in [1]; 0.736 (inactive) in test [3]; -0.0928 (inactive) in test [4]; -0.0986 (inactive) in [5]; 0.385 (inactive) in test [6]; -0.0056 in test [7]. In addition, the values for the z-score in [8], in [9] and in test [10] were -2.43 (inactive), -1.29 (inactive) and -1.99, respectively. The compound further came in with a composite z-score in [2] of 0.104.
As to `CC(=O)NCCCC[C@@H]1NC(=O)[C@@H]2C[C@H](C(=O)O)[C@H](c3ccc(O)cc3)N2C1=O`, the z-score is 0.139 (inactive) in [1]; 1.15 (inactive) in test [3]; 0.508 (inactive) in test [4]; 1.08 (inactive) in test [5]; 0.275 (inactive) in test [6]; -0.544 in [7]. The z-score was 1.03 (inactive) in test [8], -1.04 (inactive) in test [9] and 0.422 in test [10]. This compound also had a composite z-score in test [2] of 0.202.
For the compound `CCOC(=CC(=O)OC)CC(O)c1cccc(Cl)c1` (stereo not given), the z-score in test [1] is 1.04 (inactive); in [3], 4.33 (inactive); in [4], 0.101 (inactive); in test [5], 0.898 (inactive); in test [6] it was -1.72 (inactive); in test [7] it was 0.979. In addition, the z-score was 0.112 (inactive) in test [8], -0.513 (inactive) in test [9] and -0.131 in test [10]. This compound also registered a composite z-score in [2] of -0.494.
Take `CCOC(=O)C1=CC[C@@H](c2ccccc2)N(S(=O)(=O)c2ccc(C)cc2)C1`: the z-score in [1] is -1.46 (inactive); in test [3] it was 2.45 (inactive); in test [4], 0.596 (inactive); in test [5] it was 0.517 (inactive); in [6] it was 0.509 (inactive); in [7], -0.506. In addition, the z-score was -0.0336 (inactive) in test [8], -1.44 (inactive) in [9] and -1.63 in test [10]. The composite z-score in test [2] was 0.638.
Turning to `CCOC(=O)C[C@H]1[C@H](OC(=O)c2ccc(-c3ccccc3)cc2)[C@@H](NC(=O)C2CCCCC2)c2cc(OCCCO)ccc2N1C(=O)c1ccccc1`, the z-score is -0.915 (inactive) in test [1]; 0.479 (inactive) in test [3]; 0.705 (inactive) in test [4]; -0.138 (inactive) in test [5]; 0.505 (inactive) in test [6]; 1.09 in test [7]. The z-score was 0.169 (inactive) in test [8], -0.849 (inactive) in test [9] and 1.49 in test [10]. In test [2], this compound showed a composite z-score of -0.263.

(Values after PubChem BioAssay.)
